Structures are written as SMILES. Unmarked numbers belong to inactive results. Calls of active or inactive are those of the source. Rule as the data show it: active = inhibition above about 42%; inactive = the rest.

Chain of Nuclear receptor subfamily 5 group A member 2 (Homo sapiens) (O00482 whole entry, looked up): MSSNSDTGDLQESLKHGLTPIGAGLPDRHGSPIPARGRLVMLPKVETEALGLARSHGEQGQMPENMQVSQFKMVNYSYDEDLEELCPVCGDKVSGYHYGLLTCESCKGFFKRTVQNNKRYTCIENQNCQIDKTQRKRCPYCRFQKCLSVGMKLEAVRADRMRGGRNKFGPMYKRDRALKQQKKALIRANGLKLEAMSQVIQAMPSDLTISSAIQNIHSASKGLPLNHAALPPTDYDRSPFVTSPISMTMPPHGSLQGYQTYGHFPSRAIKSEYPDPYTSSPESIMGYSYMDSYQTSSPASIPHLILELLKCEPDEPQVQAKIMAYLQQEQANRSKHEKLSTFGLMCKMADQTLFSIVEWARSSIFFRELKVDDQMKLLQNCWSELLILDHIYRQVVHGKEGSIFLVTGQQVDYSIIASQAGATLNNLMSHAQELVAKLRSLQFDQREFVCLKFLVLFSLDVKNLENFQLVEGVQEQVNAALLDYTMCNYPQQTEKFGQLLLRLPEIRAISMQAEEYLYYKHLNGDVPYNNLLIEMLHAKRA

This assay has as its target Nuclear receptor subfamily 5 group A member 2 (Homo sapiens) (UniProt O00482). Description: LRH-1 (NR5A2) inverse agonists, retest, confirmation, cell-based, luminescence (AID 651613).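 Also: HEK293T cells co-transfected with LRH-1 and StAR promoter luciferase reporter; 0% = vehicle wells and 100% = parental cells lacking receptor.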 As to conditions: cell-based LRH-1 luciferase reporter, inverse agonism; at 3.6 µM; active compounds read high. (In general: Reporter assays use an easily measured gene product as a stand-in for the process of interest.)
Usually inhibition stands for the change of the read-out against control, counted positive when it falls. On to `COc1cc(N)c2ncccc2c1Cl`, for which the inhibition is 17.4%. For the compound `C/C(=N/N1CCN(Cc2cccc3ccccc23)CC1)c1cccnc1`, the inhibition is -17.6%.

As to `Cc1nn(CC(=O)NCCC2=CCCCC2)c(C)c1[N+](=O)[O-]`, the inhibition is 48.9% (active). As to `CCOc1ccc(CCNC(=O)COC(=O)c2cc([N+](=O)[O-])ccc2N2CCOCC2)cc1OCC`, the inhibition is 58.4% (active). In the case of `O=C(CSc1nnc(Cc2cccs2)n1Cc1ccco1)Nc1ccc(Cl)cc1Cl`, the inhibition is 51.8% (active). In the case of `O=C(c1cc(-c2ccco2)nc2ccccc12)N(Cc1nnc(-c2ccc(Cl)cc2)o1)C1CC1`, the inhibition was -5.73%. Regarding `COc1ccc(NC(=O)COc2ccc(N(C)S(=O)(=O)c3ccc(Cl)cc3)cc2)cc1OC`, the inhibition is 67.1% (active).

As to `CC(O)(c1cccnc1)c1nc(-c2cccc(C#N)c2)cs1` (stereo unspecified), the inhibition was 53.4% (active). With `C=CC(=O)Nc1cccc(Oc2ncnc3[nH]cc(-c4cnc5ccccc5c4)c23)c1`, the inhibition was 67.9% (active). `COc1ccc(C2=CC(=O)CC(C)(C)C2)cc1OC`: the inhibition is 59.1% (active). `O=C(CSc1nnc(CNC(=O)c2c(F)cccc2F)o1)Nc1ccc2c(c1)OCCO2`: the inhibition is 44.6% (active). Consider `O=C(CSc1n[nH]c(-c2ccccc2)n1)Nc1ccc(N2CCOCC2)cc1`, for which the inhibition is 56.6% (active).

For the compound `COc1ccc2nc(N3CCC(O)CC3)c(C#N)cc2c1`, the inhibition is 43.6% (active).

Regarding `Cc1ccc(S(=O)(=O)NCc2ccncc2)cc1`, the inhibition was 54.7% (active). To `COc1ccc(NC(=O)CSC2=NCCN2)cc1` belongs 31.3%; to `O=[N+]([O-])c1ccc(N2CCCC2)nc1N1CCCC1`, 59.7% (active).

The values are drawn from PubChem BioAssay.
